Results filed as inconclusive are left out. A call without a number means that no potency is given here. Calls of active or inactive are those of the source. The call rests on the fitted dose curve; in most records, active means well fitted inhibition curve with a large enough effect; inconclusive means small, poorly fitted or top-dose-only effect; inactive means no such curve, though single readings can be large or run the other way.
Legend:
[1] = test system: Zika virus NS2B-NS3 protease (unlinked complex); assay: Primary screen GU Rhodamine qHTS for Zika virus inhibitors: Unlinked NS2B-NS3 protease assay (AID 1347159); further: nearly all actives have a fitted effect of over 60% in size; further: potency means the concentration at half of the fitted maximal effect
Method in brief: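 Compounds, tested up to 114 microM, were incubated for 15 minutes with 25 nM unlinked NS2B-NS3 protease at pH 8.0. Cleavage of 1.5 microM Rhodamine110 substrate was then followed by fluorescence for 15 minutes.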

[2] = test system: Zika virus NS2B-NS3 protease (linked construct); assay: Primary screen NINDS Rhodamine qHTS for Zika virus inhibitors (AID 1347160); further: nearly all actives have a fitted effect of over 55% in size
Method in brief: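 Percent inhibition, normalized to uninhibited and enzyme-free controls, is fitted to a 4-parameter Hill equation. Fluorescence change comes from a 15-min cleavage of 1.5 microM bis-peptide Rhodamine110 substrate by 25 nM linked NS2B-NS3 at room temperature.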

SMILES	Potency [1]	Potency [2]
C=C1C[C@]23C[C@@]1(O)CC[C@H]2[C@@]12C=C[C@H](O)[C@@](C)(C(=O)O1)[C@H]2[C@@H]3C(=O)O	inactive	inactive
C/C(=C\C(=O)C[C@@]12C(=O)O[C@]3(C)CC[C@H]1C[C@H]23)C(N)=O	inactive	inactive
C[C@@H]1C(=O)O[C@H](C)[C@H]1C[C@@H](O)[C@](C)(O)[C@H]1CC[C@@]2(O)C3=CC(=O)[C@@H]4C[C@@H](O)[C@@H](O)C[C@]4(C)C3CC[C@]12C (stereo partly drawn)	inactive	inactive
C=C1CC2C(C)(CCC(=O)O)C(C(C)(C)O)CCC2(C)C2(C(=O)OC)C(=O)C(C)(O)C(=O)C12C (stereo not drawn)	inactive	inactive
CC1(C)O[C@H]2CC(=O)OC[C@@]23C1=C(O)C(=O)[C@]1(C)C3CC[C@@]2(C)[C@H](c3ccoc3)OC(=O)[C@H]3O[C@]321 (stereo partly drawn)	inactive	inactive
C[C@@]12CC3(S(=O)(=O)O)OC(O1)[C@]1(COC(=O)c4ccccc4)[C@H]3C[C@]21O[C@@H]1O[C@H](CO)[C@@H](O)[C@H](O)[C@H]1O	inactive	inactive
CCCCC(=O)N1c2ccccc2NC2=C(C(=O)CCC2)C1c1ccccc1Cl (stereo not drawn)	inactive	inactive
CC(=O)OC[C@]12[C@@H](OC(=O)c3ccoc3)C[C@@H]3[C@@H](OC(C)=O)[C@]1(OC3(C)C)[C@@](C)(O)C[C@H](OC(=O)c1ccoc1)[C@@H]2OC(=O)c1ccoc1	inactive	inactive
Cc1occc1C(=O)n1ccnc1	inactive	inactive
COc1ccc(/C=C/C(=O)O[C@@H]2[C@@H](OC(C)=O)[C@@H](OC(C)=O)[C@H](O[C@H]3[C@@H]4C=CO[C@@H](O[C@@H]5O[C@H](CO)[C@@H](O)[C@H](O)[C@H]5O)[C@@H]4[C@@]4(CO)O[C@@H]34)O[C@H]2C)cc1	inactive	inactive
COc1ccc(CCc2nc3cc(-c4c(C)noc4C)ccc3n2C[C@H](C)N2CCOCC2)cc1Cl	inactive	inactive
N[C@@H](CC(=O)Nc1ccc(Oc2cc(F)c(F)cc2Br)cc1)C(=O)O	70.8 µM (active)	inactive
O=C(O)c1ccnc(-c2cc(C(=O)NCCc3ccccc3)ccn2)c1	inactive	inactive
CC(C)C(O)(CO)CCO[C@@H]1O[C@H](CO[C@H]2OC[C@](O)(CO)[C@H]2O)[C@@H](O)[C@H](O)[C@H]1O (stereo partly drawn)	inactive	inactive

Reference: PubChem BioAssay (NCATS)
